Inconclusive results are not listed. Activity calls are given as the source filed them. Unless noted, the call rests on the fitted dose curve; in most records, active means well fitted inhibition curve with a large enough effect; inconclusive means small, poorly fitted or top-dose-only effect; inactive means flat fitted curve, though single readings scatter.
Tests used:
[1] = molecular target: Cytochrome P450 1A2 (Homo sapiens) (UniProt P05177); experiment: p450-cyp1a2 (AID 410; calls by dose curve; further: potency means the concentration at half of the fitted maximal effect;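 on activity change, negative = inhibition: -100% = full effect of reference inhibitor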)
Outline: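 20nM CYP1A2 with 100uM Luciferin-ME (at Km) in 100mM KPO4; compound preincubated 10 min, NADPH regeneration added, 60 min at room temperature. Luciferin quantified by luminescence after detection reagent; normalized to 57 uM furafylline.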

[2] = NFAT Signaling Pathway (AID 444; active means well fitted curve in either direction with a large enough effect, not every such curve was filed as active;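 further: carbachol stimulus at about its EC50 of 1 µM final; on the % scale 0 is the no-effect control and ±100 the full control effect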); settings: Jurkat NFAT-bla M1, carbachol, beta-lactamase ratio, 5 h; at 17.2 µM (top of the series) unless noted
Outline: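 Read-out: CCF4 FRET ratio (460 nm/530 nm) after 1 h RT dye loading, used for %activity and AC50 from titration series. Cells: Jurkat NFAT-β-lactamase/M1 line, treated with compound plus 1 uM carbachol for 5 h, 37 °C.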

[3] = Stat Signaling Pathway (AID 446; active means well fitted curve in either direction with a large enough effect, not every such curve was filed as active;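 further: ME-180 cervical cancer cells given 40 pM IL-6 alongside compound; SIE-controlled beta-lactamase reporter measured as 460/530 nm FRET emission ratio; on the % scale 0 is the no-effect control and ±100 the full control effect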)
Outline: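 Reporter line: ME-180 cervical carcinoma, SIE-beta-lactamase. Treatment: compound with 40 pM IL-6, 5 hrs, 37 C, in low-serum OPTI-MEM with 10 mM HEPES pH 7.3. Detection: 460/530 nm fluorescence.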

[4] = molecular target: Glucocorticoid receptor (Homo sapiens) (UniProt P04150); experiment: GR-EFC Redistribution (AID 451; calls by dose curve; further: potency means the concentration at half of the fitted maximal effect); settings: CHO-K1 GR-EFC translocation, beta-gal luminescence, 2 h
Outline: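 Translocation of GR-ED fusion to nuclear EA restores b-gal, read by luminescence after 1 h room-temperature detection. Engineered CHO-K1 biosensor cells, 1,000/well, exposed 2 h at 37 C to titrations up to 46 uM final.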

[5] = molecular target: Mitogen-activated protein kinase 10 (Mus musculus) (UniProt Q61831); experiment: JNK3 AlphaScreen Assay (AID 530; active means well fitted curve in either direction with a large enough effect, not every such curve was filed as active;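 further: kinase came from lysate of stimulated human HepG2 cells; signal reports phosphorylation of biotinylated GST-cJun 1-79 at Ser73 with 10 µM ATP; on the % scale 0 is the no-effect control and ±100 the full control effect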)
Outline: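 Compound titrations were preincubated 15 minutes at room temperature with substrate, antibody and pre-activated JNK3-containing HepG2 lysate. Reactions were started with 10 uM ATP and stopped with EDTA-containing bead buffer for AlphaScreen detection.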

[6] = molecular target: 3',5'-cyclic-AMP phosphodiesterase 4B (Homo sapiens) (UniProt Q07343); experiment: qHTS Assay for Inhibitors of PDE-IV (AID 607; active means well fitted activation curve with a large enough effect in the main read-out, with a control signal flat, not every such curve was filed as active; further: % of control where 0% means no effect)
Outline: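 Cell-based read-out of cAMP via a modified cyclic nucleotide-gated channel and membrane potential dye (535/590 nm) in HEK293 cells expressing PDE4 endogenously. Compounds tested up to 22.9 uM final; 100 uM RO 20-1724 reference.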

[7] = qHTS Assay for Lipid Storage Modulators (AID 1519; calls by dose curve; on activity change, negative = inhibition: on the % scale 0 is the no-effect control and ±100 the full control effect); settings: Drosophila S3 cells, BODIPY lipid droplet/cell ratio, laser cytometry, cells loaded with oleic acid; for activity change, negative = inhibition: at 25.7 µM (top of the series)
Outline: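 Cells seeded at 5,000 per well were treated with compounds over a concentration series and loaded with oleic acid (400 uM, as added). Lipid droplet fluorescence (488 nm excitation, 500-530 nm channel) was read by laser-scanning cytometry and normalized to 20 uM Triacsin C.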

[8] = molecular target: Ubiquitin carboxyl-terminal hydrolase 1 (Homo sapiens) (UniProt O94782); experiment: Inhibitors of USP1/UAF1: Pilot qHTS (AID 504865);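 further: rhodamine fluorescence freed from ubiquitin-rhodamine substrate followed over time; top concentration of the series differs between compounds; on the % scale 0 is the no-effect control and ±100 the full control effect; nearly all actives have a fitted effect of over 35% in size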
Outline: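 USP1/UAF1 complex at 1 nM preincubated 15 min at room temperature with compound, then Ub-Rho substrate added at 150 nM final. Fluorescence (480/540 nm) read kinetically in 50 mM HEPES pH 7.8, 0.5 mM EDTA, 1 mM TCEP, 0.1 mg/ml BSA, 0.01% Tween-20.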

[9] = molecular target: Luciferin 4-monooxygenase (Photinus pyralis) (UniProt P08659); experiment: Biochemical firefly luciferase enzyme assay for NPC (AID 624030);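 further: purified P. pyralis luciferase at 10 nM with luciferin and ATP substrate; 0% = DMSO and -100% = full luciferase inhibition by PTC124 control; nearly all actives have a fitted effect of over 70% in size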
Outline: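 Direct inhibition of firefly luciferase enzyme (10 nM final, 50 mM Tris Acetate) assessed by luminescence within 5 minutes. Percent activity scaled between DMSO and PTC124 positive control, with concentration-effect curves classified by fit quality and response.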

[10] = qHTS profiling for inhibitors of Plasmodium falciparum proliferation (AID 504749); further: potency means the concentration at half of the fitted maximal effect;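 on activity, negative = inhibition: 0% = DMSO vehicle and full inhibition = artemisinin control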; on all read-outs here: nearly all actives have a fitted effect of over 60% in size; settings: P. falciparum in erythrocytes, SYBR Green DNA, 72 h; for activity, negative = inhibition: at 12.8 µM (top of the series)
Outline: (§1)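 Infected RBCs, 0.3% parasitemia/2.5% Hct final; cpd 72 h, 37 C, 5% CO2; lysis buffer with saponin/triton/SYBR Green I, o/n RT dark; FI 485/535; norm. to artemisinin (0.29 uM) and DMSO.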

[11] = system: W2; experiment: as above; settings: P. falciparum in erythrocytes, SYBR Green DNA, 72 h; series mostly up to 12.8 µM
Outline: as §1

[12] = molecular target: Glucocorticoid receptor (Homo sapiens) (UniProt P04150); experiment: GR-GFP Redistribution (AID 450;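 active means compounds whose dose series gives a full or clear partial fitted curve of increased nuclear translocation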; further: potency means the concentration at half of the fitted maximal effect); settings: U2OS GR-GFP nuclear translocation, laser cytometry, 2 h
[13] = system: C2A; experiment: qHTS profiling for inhibitors of Plasmodium falciparum proliferation (AID 504749); further: nearly all actives have a fitted effect of over 60% in size; further: potency means the concentration at half of the fitted maximal effect;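 on activity, negative = inhibition: 0% = DMSO vehicle and full inhibition = artemisinin control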; settings: P. falciparum in erythrocytes, SYBR Green DNA, 72 h; series mostly up to 12.8 µM
Outline: as §1

[14] = system: CP238; experiment: as above; settings: P. falciparum in erythrocytes, SYBR Green DNA, 72 h; series mostly up to 12.8 µM
Outline: as §1

[15] = system: CP256; experiment: as above; settings: P. falciparum in erythrocytes, SYBR Green DNA, 72 h; series mostly up to 12.8 µM
Outline: as §1

[16] = system: FAB9; experiment: as above; settings: P. falciparum in erythrocytes, SYBR Green DNA, 72 h; series mostly up to 12.8 µM
Outline: as §1

[17] = system: JCK; experiment: as above; settings: P. falciparum in erythrocytes, SYBR Green DNA, 72 h; series mostly up to 12.8 µM
Outline: as §1

[18] = system: PC49; experiment: as above; settings: P. falciparum in erythrocytes, SYBR Green DNA, 72 h; series mostly up to 12.8 µM
Outline: as §1

[19] = system: SC27B; experiment: as above; settings: P. falciparum in erythrocytes, SYBR Green DNA, 72 h; series mostly up to 12.8 µM
Outline: as §1

[20] = measured here: cell count channel max response
[21] = measured here: lipid channel max response

3',5'-cyclic-AMP phosphodiesterase 4B (Homo sapiens), sequence (Q07343 whole entry, looked up): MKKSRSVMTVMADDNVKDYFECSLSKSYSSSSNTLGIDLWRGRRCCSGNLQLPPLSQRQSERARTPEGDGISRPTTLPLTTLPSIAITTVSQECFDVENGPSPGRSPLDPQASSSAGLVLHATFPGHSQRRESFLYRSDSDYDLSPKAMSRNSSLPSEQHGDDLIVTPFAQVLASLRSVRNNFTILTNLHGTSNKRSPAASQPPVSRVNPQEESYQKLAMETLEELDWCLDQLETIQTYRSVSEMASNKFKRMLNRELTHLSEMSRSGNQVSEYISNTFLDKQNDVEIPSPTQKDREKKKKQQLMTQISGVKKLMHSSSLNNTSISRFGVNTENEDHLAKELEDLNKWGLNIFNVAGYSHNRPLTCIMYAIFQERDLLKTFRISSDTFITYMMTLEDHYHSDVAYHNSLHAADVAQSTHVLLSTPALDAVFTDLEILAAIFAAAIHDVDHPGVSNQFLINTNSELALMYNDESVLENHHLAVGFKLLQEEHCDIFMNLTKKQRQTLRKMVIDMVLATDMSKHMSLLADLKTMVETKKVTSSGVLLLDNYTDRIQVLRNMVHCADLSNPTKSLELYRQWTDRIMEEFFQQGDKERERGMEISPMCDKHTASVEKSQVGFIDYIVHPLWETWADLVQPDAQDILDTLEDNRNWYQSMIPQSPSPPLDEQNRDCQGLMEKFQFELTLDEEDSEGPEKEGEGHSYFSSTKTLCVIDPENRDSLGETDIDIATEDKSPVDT
Cytochrome P450 1A2 (Homo sapiens), sequence (P05177 whole entry, looked up): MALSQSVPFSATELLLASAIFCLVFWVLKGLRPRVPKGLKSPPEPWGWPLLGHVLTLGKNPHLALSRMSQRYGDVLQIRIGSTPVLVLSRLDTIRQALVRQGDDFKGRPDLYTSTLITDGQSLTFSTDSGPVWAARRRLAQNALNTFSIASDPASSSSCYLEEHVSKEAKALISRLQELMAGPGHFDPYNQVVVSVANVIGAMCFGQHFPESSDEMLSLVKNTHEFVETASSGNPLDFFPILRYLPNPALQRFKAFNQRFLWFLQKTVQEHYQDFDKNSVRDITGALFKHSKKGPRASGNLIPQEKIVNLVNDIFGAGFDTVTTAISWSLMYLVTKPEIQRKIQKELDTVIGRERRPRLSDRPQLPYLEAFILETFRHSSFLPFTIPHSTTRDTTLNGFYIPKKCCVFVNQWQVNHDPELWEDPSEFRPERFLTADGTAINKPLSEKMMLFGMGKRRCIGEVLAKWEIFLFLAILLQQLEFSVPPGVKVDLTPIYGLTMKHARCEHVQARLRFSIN
Glucocorticoid receptor (Homo sapiens), sequence (P04150 whole entry, looked up, the tested form may be a part): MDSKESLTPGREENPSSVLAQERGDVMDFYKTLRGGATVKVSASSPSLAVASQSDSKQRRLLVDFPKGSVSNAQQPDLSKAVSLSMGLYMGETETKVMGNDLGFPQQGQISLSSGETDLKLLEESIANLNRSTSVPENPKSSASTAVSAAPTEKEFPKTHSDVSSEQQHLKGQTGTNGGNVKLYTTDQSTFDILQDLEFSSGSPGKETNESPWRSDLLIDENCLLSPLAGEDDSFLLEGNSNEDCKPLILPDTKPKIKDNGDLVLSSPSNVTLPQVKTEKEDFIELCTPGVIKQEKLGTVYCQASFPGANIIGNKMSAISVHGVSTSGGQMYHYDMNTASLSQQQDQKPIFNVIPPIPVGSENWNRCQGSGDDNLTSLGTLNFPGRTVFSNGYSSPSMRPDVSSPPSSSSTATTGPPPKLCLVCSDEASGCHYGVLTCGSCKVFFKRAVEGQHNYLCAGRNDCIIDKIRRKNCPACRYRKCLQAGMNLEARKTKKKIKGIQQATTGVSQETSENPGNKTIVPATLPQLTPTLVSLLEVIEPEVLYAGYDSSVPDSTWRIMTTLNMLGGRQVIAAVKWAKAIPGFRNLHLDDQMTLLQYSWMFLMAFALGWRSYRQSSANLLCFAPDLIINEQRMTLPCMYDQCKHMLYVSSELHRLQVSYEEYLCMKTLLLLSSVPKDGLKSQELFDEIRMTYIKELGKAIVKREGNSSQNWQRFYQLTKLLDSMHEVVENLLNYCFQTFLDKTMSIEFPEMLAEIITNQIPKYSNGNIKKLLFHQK
Luciferin 4-monooxygenase (Photinus pyralis), sequence (P08659 whole entry, looked up): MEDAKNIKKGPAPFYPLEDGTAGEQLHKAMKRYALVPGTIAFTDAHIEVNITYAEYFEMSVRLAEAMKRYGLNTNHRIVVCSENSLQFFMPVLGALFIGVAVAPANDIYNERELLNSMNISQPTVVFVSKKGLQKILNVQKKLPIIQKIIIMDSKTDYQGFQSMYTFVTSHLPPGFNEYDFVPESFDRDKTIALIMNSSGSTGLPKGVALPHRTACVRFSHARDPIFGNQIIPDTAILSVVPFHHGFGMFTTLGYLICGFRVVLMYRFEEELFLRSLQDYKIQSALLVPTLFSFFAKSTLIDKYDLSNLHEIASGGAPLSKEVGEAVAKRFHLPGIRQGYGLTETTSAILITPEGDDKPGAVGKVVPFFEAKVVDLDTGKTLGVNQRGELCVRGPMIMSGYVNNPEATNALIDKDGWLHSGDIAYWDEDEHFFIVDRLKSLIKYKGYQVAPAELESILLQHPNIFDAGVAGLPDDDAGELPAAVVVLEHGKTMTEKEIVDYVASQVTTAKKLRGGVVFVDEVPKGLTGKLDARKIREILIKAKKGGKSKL
Ubiquitin carboxyl-terminal hydrolase 1 (Homo sapiens), sequence (O94782 whole entry, looked up): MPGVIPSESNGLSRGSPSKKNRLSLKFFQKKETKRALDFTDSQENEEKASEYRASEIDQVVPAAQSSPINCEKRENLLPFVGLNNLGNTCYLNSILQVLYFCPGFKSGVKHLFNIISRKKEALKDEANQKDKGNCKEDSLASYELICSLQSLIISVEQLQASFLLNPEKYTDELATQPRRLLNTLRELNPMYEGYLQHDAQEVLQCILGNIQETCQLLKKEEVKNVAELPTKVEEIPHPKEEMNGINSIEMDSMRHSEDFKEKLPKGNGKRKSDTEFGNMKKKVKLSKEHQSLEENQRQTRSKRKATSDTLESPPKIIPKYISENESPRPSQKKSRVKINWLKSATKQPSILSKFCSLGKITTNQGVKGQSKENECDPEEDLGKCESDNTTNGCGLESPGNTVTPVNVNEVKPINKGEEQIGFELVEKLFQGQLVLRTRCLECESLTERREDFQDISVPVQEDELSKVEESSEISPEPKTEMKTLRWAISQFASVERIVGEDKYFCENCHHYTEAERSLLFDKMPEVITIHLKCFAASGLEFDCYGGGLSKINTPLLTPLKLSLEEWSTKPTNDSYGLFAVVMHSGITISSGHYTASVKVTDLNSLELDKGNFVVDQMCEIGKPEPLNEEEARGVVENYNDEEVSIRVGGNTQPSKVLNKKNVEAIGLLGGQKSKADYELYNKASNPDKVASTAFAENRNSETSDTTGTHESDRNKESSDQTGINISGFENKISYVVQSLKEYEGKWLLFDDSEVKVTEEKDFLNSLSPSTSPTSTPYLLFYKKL

CCOC(=O)Oc1c(OC)cc(C(=O)O[C@H]2C[C@H]3CN4CCc5c([nH]c6cc(OC)ccc56)[C@@H]4C[C@H]3[C@@H](C(=O)OC)[C@@H]2OC)cc1OC
-12.3%: max response [7, 21]
active: Potency ([10]; parasite line A) 4.47 µM | Potency [11] 2.56 µM
inactive: Potency [1] | activity change, negative = inhibition [2] -2.78% | outcome [3] | Potency [4] > 20.6 µM | Potency [5] | outcome [6] | activity change, negative = inhibition [7] -4.31% | Potency [8] | Potency [9]
-12.6%: max response [7, 20]

CN1CCN([C@@H](c2ccccc2)c2ccc(Cl)cc2)CC1
-16%: max response [7, 20]
active: Potency [15] 3.55 µM | Potency [11] 2.03 µM
-18.7%: max response [7, 21]
inactive: Potency [1] | outcome [3] | Potency [12] > 20.6 µM | Potency [4] > 20.6 µM | outcome [6] | activity change, negative = inhibition [7] -3.4% | Potency [9] | activity, negative = inhibition ([10]; parasite line A) 1.67% | activity, negative = inhibition ([10]; parasite line B) -12.4% | Potency [13] | Potency [14] | Potency [16] | Potency [17] | Potency [18] | Potency [19]

CN(C)CCn1nnnc1SCC1=C(C(=O)O)N2C(=O)[C@@H](NC(=O)Cc3csc(N)n3)[C@@H]2SC1
-8.86%: max response [7, 21]
-8.06%: max response [7, 20]
inactive: Potency [1] | activity change, negative = inhibition [2] -2.63% | Potency [4] > 20.6 µM | Potency [5] | outcome [6] | activity change, negative = inhibition [7] -0.351% | Potency [8] | Potency [9] | activity, negative = inhibition ([10]; parasite line A) 0.61% | activity, negative = inhibition ([10]; parasite line B) 1.06% | Potency [13] | Potency [14] | Potency [15] | Potency [16] | Potency [18] | Potency [19]
active: Potency [11] 6.42 µM

CC(C)NC[C@H]1CCc2cc(CO)c([N+](=O)[O-])cc2N1
-14.1%: max response [7, 21]
-10%: max response [7, 20]
active: Potency [1] 10 µM
inactive: outcome [3] | Potency [12] > 20.6 µM | Potency [4] > 20.6 µM | Potency [5] | outcome [6] | activity change, negative = inhibition [7] -3.1% | Potency [8] | Potency [9] | activity, negative = inhibition ([10]; parasite line A) 7.96% | activity, negative = inhibition ([10]; parasite line B) 12.7% | Potency [13] | Potency [14] | Potency [15] | Potency [16] | Potency [17] | Potency [18] | Potency [19] | Potency [11]

NS(=O)(=O)c1cc2c(cc1Cl)N[C@@H](C(Cl)Cl)NS2(=O)=O
inactive: Potency [1] | activity change, negative = inhibition [2] -8.61% | Potency [5] | outcome [6] | activity change, negative = inhibition [7] -2.63% | Potency [8] | Potency [9] | activity, negative = inhibition ([10]; parasite line A) -8.3% | activity, negative = inhibition ([10]; parasite line B) 4.19% | Potency [13] | Potency [14] | Potency [15] | Potency [16] | Potency [17] | Potency [18] | Potency [19]
-19.9%: max response [7, 20] | max response [7, 21]
